Inconclusive results are not listed. Values without a mark were called inactive. Active and inactive are the calls of the source. Calls follow the shape of the dose curve; as a rule, active = well fitted activation curve with a large enough effect; inconclusive = small, poorly fitted or top-dose-only effect; inactive = no such curve, though single readings can be large or run the other way.
test: qHTS Assay for Identifying a Potential Treatment of Ataxia-Telangiectasia: Hit Validation; details: Ataxia-telangiectasia cell-based hit validation qHTS, in ATM-null A-T patient fibroblasts; series mostly up to 76.9 µM; activity change, positive = activation: at the top concentration;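 also: phospho-KAP1 level by AlphaLISA as a proxy for ATM-like kinase activity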; as to activity change, positive = activation: 0% is about no effect
Outline: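 KAP-1 phosphorylation was read by AlphaLISA as a measure of ATM-like activity in ATM-null F2112 fibroblasts. Compounds spanned up to 76.7 uM final, with 60 min exposure at 37C and a 6 hr detection incubation at 25C.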
Potency is read from the fitted curve at half-maximal effect.

Row | SMILES | activity change, positive = activation | Potency
1 | CC1(C)CC2(CCO1)OC(=O)CC2C(=O)Nc1c(Cl)cccc1Cl (configuration not stated) | -4.17% | 
2 | COc1ccc(Cl)cc1NC(=O)C[n+]1cccc(C)c1 | 3.47% | 
3 | O=C(O)CCCN1C(=O)/C(=C/C=C/c2ccco2)SC1=S | -9.72% | 
4 | CC1=NN(C(C#N)c2ccc([N+](=O)[O-])cc2)C(C)(C)C1 (configuration not stated) | -18.5% | 
5 | CN(C)C(=O)CN(C)S(=O)(=O)c1ccc(Cl)cc1 | -10.1% | 
6 | COc1ccccc1S(=O)(=O)Nc1ccc(-c2nnc3n2CCCCC3)cc1 | 2.78% | 
7 | CCS(=O)(=O)N1Cc2ccccc2CC1C(=O)Nc1cccc(OC)c1 (configuration not stated) | 1.61% | 
8 | CC1C(c2ccccc2)N(C)C(c2ccccc2)CC1(O)c1ccccc1 (configuration not stated) |  | 13 µM (active)
9 | CCc1ccc(NC(=O)CNCc2ccc(OC)c(OC)c2)cc1 | -3.12% | 
10 | COc1ccccc1Nc1nc(NCCCN(C)C)nc(N)c1[N+](=O)[O-] | 19.3% | 
11 | COc1ccc(CCNC2=NCCS2)cc1OC | -5.56% | 
12 | CNC(=O)c1ccc(-c2cc3onc(-c4ccccc4)c3c(=O)n2C)cc1 | 15.7% | 
13 | CNC(=O)/C=C/c1cc(C(=O)c2ccc(Cl)cc2Cl)cn1C | -18.1% | 
14 | OC1(CC#CCN2CCCCC2)c2ccccc2-c2ccccc21 | -11.2% | 
15 | O=C(Nc1ccccc1Oc1ccccc1)c1cccs1 |  | 41.2 µM (active)
16 | C=CCN1C(=O)/C(=C/C(=O)OC)S/C1=N\NC(=O)c1ccccc1 | 2.81% | 
17 | CCC(C)N1C(=S)SC(C)(C)C1N(O)C(=O)NC1CCCCC1 (configuration not stated) | -7.23% | 
18 | CC(C)(C)n1nc2c(c1NC(=O)C1CC(=O)N(c3ccc(Cl)cc3)C1)CS(=O)(=O)C2 (configuration not stated) | 3.47% | 
19 | CC(C)(C)NC(=O)c1cccc2c1-c1ccccc1C2=O | 3.82% | 

Row | SMILES | activity change, positive = activation | Potency
20 | CCNC(=S)N(CCc1c(C)[nH]c2ccccc12)Cc1cccnc1 | -30.6% | 
21 | COc1cc(/C=N/NC(=O)c2c(C)nc3ccc(Cl)cn23)cc(OC)c1OC | -2.81% | 
22 | N=c1ccn(Cc2ccc([N+](=O)[O-])cc2)cc1 | 9.64% | 
23 | CCn1c2ccccc2c2c3ncc4cccn4c3ccc21 |  | 46.3 µM (active)
24 | O=C(CCCn1nnnc1CN1CCOCC1)N1CCC(c2ccc(F)cc2)C1 (configuration not stated) | 20.8% | 
25 | O=C(CNCc1cccs1)Nc1cc(S(=O)(=O)N2CCCC2)ccc1Cl | 6.64% | 
26 | COc1cccc(/C=N/NC(=O)c2cc3cc([N+](=O)[O-])ccc3s2)c1O |  | 51.9 µM (active)
27 | C[C@H](NC(=O)OC(C)(C)C)C(=O)NCC1CCC(C(=O)N[C@@H](Cc2ccccc2)C(=O)O)CC1 (some centres not stated) | 6.25% | 
28 | CCC(=O)c1ccc2c(c1)OCCO2 | 14.3% | 
29 | O=C1C(Cl)=C(Nc2ccccc2)C(=O)c2ccccc21 |  | 16.4 µM (active)
30 | CC(C)CN(CC(C)C)C(=O)c1cc2c(=O)n3ccccc3nc2s1 | 23.6% | 
31 | c1ccc(CSc2nnc(-c3ccco3)n2Cc2ccco2)cc1 | 0.694% | 
32 | CC(C)(C=O)C1=CC(=O)c2ccccc2C1=O |  | 20.7 µM (active)
33 | CCC(=O)Nc1ccc(S(=O)(=O)c2ccc(NC(=O)CC)cc2)cc1 | -2.41% | 
34 | COc1ccc(-c2csc(-c3ccc(O)cc3)n2)cc1 | 10.1% | 
35 | O=C(C[n+]1cccc2ccccc21)c1ccc(NC(=O)c2ccccc2)cc1 | 0.803% | 
36 | CC(=O)NNC(=O)CN1C(=O)/C(=C/c2ccccc2)SC1=S | 9.09% | 
37 | COc1cccc(CN(C)CC(=O)NCc2ccc(F)cc2)c1OC | 5.21% | 

— PubChem BioAssay AID493192 (National Center for Advancing Translational Sciences (NCATS), 2011)
